From PubChem BioAssay AID485358 (National Center for Advancing Translational Sciences (NCATS), 2010)
About 1,800 (0.53%) of roughly 340,000 compounds were called active.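 How the source made its calls: active means activation over 3 SD above normal in the single-dose calcium agonist read (cut at about 30% in these data); inactive means the rest.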 Only a selection was taken, and actives are over-represented in it overall.

Target: D(2) dopamine receptor (Homo sapiens) (UniProt P14416)
Assay: HTS Assay for Allosteric Agonists of the Human D2 Dopamine Receptor: Primary Screen for Agonists; further: 0% is about no effect
Details: HEK293 T-REx D2 cells, calcium flux agonist mode; at 2 µM; stronger effect = higher value
Method in brief: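 Calcium-flux readout, 1 cycle/sec over 180 s following compound pin transfer, in inducible HEK293 Trex D2 cells (force-coupled); dopamine controls included. Positive calcium responses during this window marked compounds as potential agonists.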

Sequence of D(2) dopamine receptor (Homo sapiens) (P14416 whole entry, looked up): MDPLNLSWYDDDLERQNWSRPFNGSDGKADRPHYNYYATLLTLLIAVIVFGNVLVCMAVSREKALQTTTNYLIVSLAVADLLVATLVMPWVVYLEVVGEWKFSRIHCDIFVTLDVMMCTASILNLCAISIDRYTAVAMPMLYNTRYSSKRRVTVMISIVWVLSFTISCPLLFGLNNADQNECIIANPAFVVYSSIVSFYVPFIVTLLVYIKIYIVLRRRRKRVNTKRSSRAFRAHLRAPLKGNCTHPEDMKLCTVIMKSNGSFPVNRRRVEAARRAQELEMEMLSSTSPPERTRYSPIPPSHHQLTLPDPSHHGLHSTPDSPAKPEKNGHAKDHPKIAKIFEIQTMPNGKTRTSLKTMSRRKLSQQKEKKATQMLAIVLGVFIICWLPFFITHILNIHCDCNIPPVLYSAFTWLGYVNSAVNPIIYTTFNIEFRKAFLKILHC

SMILES	activation
Cn1c(C(=O)NCCc2ccsc2)cc2c(=O)n(C)c3ccccc3c21	0.0188% (inactive)
O=C(CN1CCCCCC1)Nc1ccc(S(=O)(=O)N2CCCCC2)cc1	-2.81% (inactive)
N#Cc1ccsc1NC(=O)CN1CCN(S(=O)(=O)c2cc(Cl)ccc2Cl)CC1	3.35% (inactive)
COc1ccccc1C(=O)Nc1c(C(=O)N(C)Cc2ccccc2)sc2nc(C)c(Cl)c(C)c12	0.563% (inactive)
O=C(CC(c1ccccc1)c1ccccc1)NCC(O)c1ccc([N+](=O)[O-])cc1 (stereo not given)	-0.594% (inactive)
COc1ccc(NC(=O)C2CCN(c3ccc(Sc4ccc(C)cc4)nn3)CC2)c(OC)c1	-0.0405% (inactive)
COc1cccc(CNc2nccn(-c3ccc(OC)c(OC)c3)c2=O)c1	0.433% (inactive)
CCCC(=O)N1c2ccc(-c3csc(N)n3)cc2CC1C (stereo not given)	0.868% (inactive)
CCN(CC)c1ccc(NC(=O)CN2CCN(c3ccccn3)CC2)cc1	26.5% (inactive)
CCc1cccc(CC)c1NC(=O)Cn1c(=O)c(-c2cc(C)ccc2NC(C)=O)nc2ccccc21	0.924% (inactive)
Cn1nnnc1SCCCNCc1ccc(Cl)cc1	0.973% (inactive)
CCOC(=O)c1cccc(NC(=O)C2CCN(c3ncnc4c3nc3n4CCCCC3)CC2)c1	-0.296% (inactive)
O=C(NCc1ccccc1Cl)c1ccc2c(=O)n(CC3CCCO3)c(=S)[nH]c2c1 (stereo not given)	-2.85% (inactive)
Cc1ccc(-n2c(SCC(=O)Nc3cccc(F)c3)nc3c(oc4ccccc43)c2=O)cc1C	2.59% (inactive)
COc1ccc2oc(=O)cc(CN3CCOCC3)c2c1	0.172% (inactive)
CNC(=S)N1CCN(c2ccccn2)CC1	2.09% (inactive)
CC(C)CCN1CCN(Cc2cn[nH]c2C2CCCCC2)CC1CCO (stereo not given)	71.9% (active)
Cc1cccc(-n2c(=O)c3c(c4cc(C)ccc4n3C)n(CC(=O)Nc3ccccc3Cl)c2=O)c1	0.838% (inactive)
OC(COc1cccc2ccccc12)CN1CCN(c2ccccn2)CC1 (stereo not given)	66.3% (active)
CC(C)OC(=O)C(C#N)c1nc2ccccc2nc1N1CCN(Cc2ccccc2)CC1 (stereo not given)	0.138% (inactive)
COc1cc(NC(=O)c2noc3c2CSc2ccccc2-3)cc(OC)c1OC	-0.598% (inactive)
Cc1cc(=O)c2cc(C(=O)Nc3cccc(C)c3C)ccc2[nH]1	1.06% (inactive)
O=[N+]([O-])c1ccc(C=Nc2ccc(Cl)cc2Cl)s1	33.6% (active)
CCS(=O)(=O)N1CCC(N2CCN(c3ccccc3)CC2)CC1	68% (active)
O=C(CN1CCN(c2ccccc2)CC1)Nc1ccc(F)cc1	19.7% (inactive)
O=C(CN1CCN(C(=O)c2ccco2)CC1)Nc1ccc(Cl)c(C(F)(F)F)c1	-0.254% (inactive)
CS(=O)(=O)c1ccc(Cl)c(NC(=O)COC(=O)c2cccc(S(=O)(=O)N3CCCC3)c2)c1	-0.318% (inactive)
O=C(CN1CCN(C/C=C/c2ccccc2)CC1)Nc1ccc(F)cc1F	0.754% (inactive)

SMILES	activation
O=C(CC1NCCNC1=O)Nc1cc(Cl)cc(Cl)c1 (stereo not given)	-0.701% (inactive)
O=C(/C=C/c1ccccc1)N1CCN(Cc2cc(=O)n3nc(-c4ccccc4F)sc3n2)CC1	0.305% (inactive)
CCc1ccc(CN(Cc2ccco2)C(=O)COc2ccc(Cl)c(C)c2)cc1	3.85% (inactive)
CC(NC(=O)c1cc2c(=O)n3ccccc3nc2n(C(C)C)c1=N)c1ccccc1 (stereo not given)	0.527% (inactive)
Cc1ccccc1C(=O)Nc1cc(C)c(O)c(-c2nc3ccccc3o2)c1	-0.387% (inactive)
O=C(/C=C(O)/C=C/c1ccc(O)cc1)/C=C/c1ccc(O)cc1	57.4% (active)
CCc1ccc(Sc2cc(C(=O)NCCCOC(C)C)c3ccccc3n2)cc1	0.0547% (inactive)
Cc1cccc(-c2nnc(SCC(=O)N3CCCc4ccccc43)o2)c1	-1.45% (inactive)
CC(=O)Nc1ccc(OCC(O)CN2CCN(c3ccccc3Cl)CC2)cc1 (stereo not given)	71.6% (active)
O=S(=O)(NCCc1nnc2ccc(SCc3ccc(Cl)cc3Cl)nn12)c1ccccc1	0.55% (inactive)
Cc1nc(N2CCN(c3ccccn3)CC2)c2c(C)c(C(=O)Nc3ccc(F)cc3)sc2n1	-0.199% (inactive)
CCCCCCc1cc2cc(-c3nnc(-c4ccccc4)o3)c(=O)oc2cc1O	32.4% (active)
CCN(C(=O)Cn1c(=O)nc(-c2ccccc2)c2cc(Cl)ccc21)c1cccc(C)c1	6.7% (inactive)
CC(=C1C(=O)c2ccccc2C1=O)N1CCN(c2ccccn2)CC1	62.2% (active)
CCn1cc(C(=O)N2CCN(c3cc(Cl)ccc3C)CC2)c(=O)c2cc(S(=O)(=O)N3CCCC3)ccc21	0.428% (inactive)
COc1cc(C(CCN2CCN(c3ccccc3)CC2)c2c(OC)cc(OC)c3ccc(=O)oc23)cc(OC)c1OC (stereo not given)	25.6% (inactive)
Cc1c(CN2CC[C@@H](N3CCN(c4ccccn4)CC3)[C@H](O)C2)[nH]c2ccc(F)cc12	76.9% (active)
O=[N+]([O-])c1ccc(N2CCN(CC(O)COc3ccccc3)CC2)cc1 (stereo not given)	-0.607% (inactive)
C=CCSc1nc2c(c(=O)[nH]c(=O)n2C)n1Cc1ccccc1	-0.578% (inactive)
COc1ccc(CCNC(=O)C(=O)NCC(c2ccco2)S(=O)(=O)c2cccs2)cc1OC (stereo not given)	0.136% (inactive)
c1ccc(-c2ccc(OCCN3CCOCC3)cc2)cc1	0.22% (inactive)
CCCCN1C(=O)c2[nH]nc(-c3ccccc3O)c2C1c1cccc(OCc2ccccc2)c1 (stereo not given)	-0.42% (inactive)
COc1ccc(CCC(=O)NCc2ccc3c(c2)CCN3C(=O)c2ccc(F)cc2)cc1	1.61% (inactive)
CC(C)(C)C(=O)OCc1nc(-c2ccc(O)c(O)c2)cs1	73.8% (active)
CN(C)c1ccc(/C=C2\NC(=S)N(Cc3ccccc3)C2=O)cc1	45.9% (active)
COc1ccc(OC)c(-c2noc(N3CCN(c4cc(Cl)ccc4C)CC3)n2)c1	0.838% (inactive)
COc1cc(C(=O)N2CCN(c3ccc(Nc4ccc(C)cc4)nn3)CC2)cc(OC)c1OC	-0.205% (inactive)
